Tests used:
Test in all cases: PBM binding z-score (relative to random genomic background probes); higher = stronger binding; sequences stand for … in GC…GCGATTGACAGCGTAGAATGAAGG
[1] = test system: FXR:RXRa (NR concentration 270 nM, RXRa partner concentration 90 nM)
In short: (§1)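 Custom Agilent 4×180K protein-binding microarrays carried double-stranded probes, each with a 34-nt variable region. These regions held direct-repeat seeds, single-nucleotide variants, half-site ablations and random human genomic background sequences. Ligand-free nuclear receptor dimers were incubated on the arrays for 1 h, antibodies against each partner (one per run) detected binding, and scanned fluorescence was regression-normalized. Binding z-scores take the random background probes as reference.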

[2] = test system: LXRa:RXRa (NR concentration 270 nM, RXRa partner concentration 90 nM)
In short: as §1

[3] = test system: LXRa homodimer (NR concentration 270 nM)
In short: as §1

[4] = test system: LXRb:RXRa (NR concentration 270 nM, RXRa partner concentration 90 nM)
In short: as §1

[5] = test system: LXRb homodimer (NR concentration 270 nM)
In short: as §1

[6] = test system: PPARa:RXRa (NR concentration 270 nM, RXRa partner concentration 90 nM)
In short: as §1

[7] = test system: PPARg:RXRa (NR concentration 180 nM, RXRa partner concentration 90 nM)
In short: as §1

[8] = test system: PPARg:RXRa 270nM:90nM, anti-RXR (NR concentration 270 nM, RXRa partner concentration 90 nM)
In short: as §1

[9] = test system: PPARg:RXRa 30nM:10nM, anti-RXR (NR concentration 30 nM, RXRa partner concentration 10 nM)
In short: as §1

[10] = test system: PPARg:RXRa 90nM:30nM, anti-RXR (NR concentration 90 nM, RXRa partner concentration 30 nM)
In short: as §1

CGTCCAAGGTCAAAGGGCAGTGAAGAGATGACGG
PBM binding z-score [1]: 7.23 | PBM binding z-score [2]: 5.66 | PBM binding z-score [3]: 1 | PBM binding z-score [4]: 4.32 | PBM binding z-score [5]: 0.742 | PBM binding z-score [6]: 6.15 | PBM binding z-score [7]: 7.62 | PBM binding z-score [8]: 7.16 | PBM binding z-score [9]: 5.08 | PBM binding z-score [10]: 7.03

CCTACTGGGCCAAGGGTCATTGATTCCAATGCTC
PBM binding z-score [1]: 2.79 | PBM binding z-score [2]: 2.59 | PBM binding z-score [3]: 0.211 | PBM binding z-score [4]: 2.63 | PBM binding z-score [5]: -0.578 | PBM binding z-score [6]: 5.27 | PBM binding z-score [7]: 10.2 | PBM binding z-score [8]: 9.04 | PBM binding z-score [9]: 8.43 | PBM binding z-score [10]: 10.2

TCATATCGGTAAATGCTAGGTGAAAGTCCGATCT
PBM binding z-score [1]: 0.228 | PBM binding z-score [2]: 0.361 | PBM binding z-score [3]: 0.17 | PBM binding z-score [4]: 0.39 | PBM binding z-score [5]: 0.0158 | PBM binding z-score [6]: 0.778 | PBM binding z-score [7]: 0.243 | PBM binding z-score [8]: 2.06 | PBM binding z-score [9]: 3.69 | PBM binding z-score [10]: 2.84

TTACCAAGGTGAGCTGAGGTCGTCGATCCAACTC
PBM binding z-score [1]: 1.73 | PBM binding z-score [2]: 0.879 | PBM binding z-score [3]: -0.506 | PBM binding z-score [4]: 0.696 | PBM binding z-score [5]: -1.82 | PBM binding z-score [6]: 1.82 | PBM binding z-score [7]: 0.26 | PBM binding z-score [8]: 1.06 | PBM binding z-score [9]: -0.186 | PBM binding z-score [10]: 0.372

TCTACTAGTTGAAGGGCAACCGACGAGTCCGTTT
PBM binding z-score [1]: 0.338 | PBM binding z-score [2]: 0.156 | PBM binding z-score [3]: -0.296 | PBM binding z-score [4]: 0.212 | PBM binding z-score [5]: -0.37 | PBM binding z-score [6]: 0.726 | PBM binding z-score [7]: 0.214 | PBM binding z-score [8]: 1.58 | PBM binding z-score [9]: 3.03 | PBM binding z-score [10]: 2.48

GCAGACAGGTGACACGCAGGTAACTCAGGGTGGC
PBM binding z-score [1]: -0.0725 | PBM binding z-score [2]: -0.255 | PBM binding z-score [3]: -0.585 | PBM binding z-score [4]: -0.69 | PBM binding z-score [5]: -1.06 | PBM binding z-score [6]: 0.614 | PBM binding z-score [7]: 0.69 | PBM binding z-score [8]: -0.241 | PBM binding z-score [9]: -0.412 | PBM binding z-score [10]: -0.395

ACTAGCAGGCCCAGGGTCACTCAAGATTAGTCCG
PBM binding z-score [1]: 1.28 | PBM binding z-score [2]: 1.58 | PBM binding z-score [3]: -0.164 | PBM binding z-score [4]: 1.69 | PBM binding z-score [5]: -0.913 | PBM binding z-score [6]: 2.27 | PBM binding z-score [7]: 1.36 | PBM binding z-score [8]: 2.3 | PBM binding z-score [9]: 0.49 | PBM binding z-score [10]: 1.68

ATCTCTAGGTAAAATTCAGTGAAAGATCGATAGA
PBM binding z-score [1]: 0.583 | PBM binding z-score [2]: 0.493 | PBM binding z-score [3]: 0.422 | PBM binding z-score [4]: 0.121 | PBM binding z-score [5]: 0.916 | PBM binding z-score [6]: 0.171 | PBM binding z-score [7]: 0.606 | PBM binding z-score [8]: 0.699 | PBM binding z-score [9]: 0.552 | PBM binding z-score [10]: 0.917

GGAGCGAGGGCAAGTTGATAGCAGAGTTTGATGG
PBM binding z-score [1]: 0.394 | PBM binding z-score [2]: 0.0427 | PBM binding z-score [3]: -0.544 | PBM binding z-score [4]: 0.219 | PBM binding z-score [5]: -0.594 | PBM binding z-score [6]: 0.728 | PBM binding z-score [7]: 0.238 | PBM binding z-score [8]: 0.276 | PBM binding z-score [9]: -0.604 | PBM binding z-score [10]: -0.121

ACTTTCGGGTCAACGAGGTTATAGCACGCGTATA
PBM binding z-score [1]: 6.38 | PBM binding z-score [2]: 5.02 | PBM binding z-score [3]: 0.999 | PBM binding z-score [4]: 4.56 | PBM binding z-score [5]: 1.45 | PBM binding z-score [6]: 5.52 | PBM binding z-score [7]: 4.94 | PBM binding z-score [8]: 5.18 | PBM binding z-score [9]: 2.34 | PBM binding z-score [10]: 4.34

ATACCAAGGTGATCGTGACGTCGTTGATACTAAC
PBM binding z-score [1]: 0.364 | PBM binding z-score [2]: 0.342 | PBM binding z-score [3]: 0.147 | PBM binding z-score [4]: 0.547 | PBM binding z-score [5]: -0.176 | PBM binding z-score [6]: 0.36 | PBM binding z-score [7]: 0.582 | PBM binding z-score [8]: 0.302 | PBM binding z-score [9]: -0.0759 | PBM binding z-score [10]: 0.172

ATATGTAGGTTAGCTGGGGTAATTCAGACTAGGC
PBM binding z-score [1]: 0.983 | PBM binding z-score [2]: 0.79 | PBM binding z-score [3]: 0.216 | PBM binding z-score [4]: 1.28 | PBM binding z-score [5]: 0.815 | PBM binding z-score [6]: 2.91 | PBM binding z-score [7]: 3.61 | PBM binding z-score [8]: 3 | PBM binding z-score [9]: 0.942 | PBM binding z-score [10]: 2.01

AGAACGAGGGCACGCTGAGTTGAAAGCAGAGTAG
PBM binding z-score [1]: 0.945 | PBM binding z-score [2]: 0.542 | PBM binding z-score [3]: -0.955 | PBM binding z-score [4]: 0.276 | PBM binding z-score [5]: -0.933 | PBM binding z-score [6]: 2.38 | PBM binding z-score [7]: 2.11 | PBM binding z-score [8]: 1.77 | PBM binding z-score [9]: 0.0784 | PBM binding z-score [10]: 1.03

CGAACTAGGTCAGAACAGGACAGTGAGGGATGAT
PBM binding z-score [1]: 1.59 | PBM binding z-score [2]: 0.807 | PBM binding z-score [3]: -0.0765 | PBM binding z-score [4]: 0.315 | PBM binding z-score [5]: -0.376 | PBM binding z-score [6]: 2.96 | PBM binding z-score [7]: 5.04 | PBM binding z-score [8]: 4.45 | PBM binding z-score [9]: 1.74 | PBM binding z-score [10]: 3.43

TCTTGTAGATCAAAGGTTAAGTAAGCCGAAGCCT
PBM binding z-score [1]: 2.04 | PBM binding z-score [2]: 2.34 | PBM binding z-score [3]: 0.244 | PBM binding z-score [4]: 2.28 | PBM binding z-score [5]: 0.0721 | PBM binding z-score [6]: 4.84 | PBM binding z-score [7]: 8.98 | PBM binding z-score [8]: 8.32 | PBM binding z-score [9]: 7.35 | PBM binding z-score [10]: 8.69

CCTACTGGGACAAAGGTCATTGATTCCAATGCTC
PBM binding z-score [1]: 5.11 | PBM binding z-score [2]: 5.21 | PBM binding z-score [3]: 4.66 | PBM binding z-score [4]: 4.9 | PBM binding z-score [5]: 1.5 | PBM binding z-score [6]: 6.27 | PBM binding z-score [7]: 11.8 | PBM binding z-score [8]: 10.3 | PBM binding z-score [9]: 12.2 | PBM binding z-score [10]: 11.7

TCTGGTAGATCAGCAGGTTAAGAAAGCTGGCCAA
PBM binding z-score [1]: -0.0813 | PBM binding z-score [2]: -0.0843 | PBM binding z-score [3]: -0.0573 | PBM binding z-score [4]: 0.308 | PBM binding z-score [5]: -1.12 | PBM binding z-score [6]: 0.507 | PBM binding z-score [7]: -0.637 | PBM binding z-score [8]: 1.06 | PBM binding z-score [9]: 1.81 | PBM binding z-score [10]: 1.12

GCTGCTAGGTCAACTGATGGTCAGCCAAAGCTCG
PBM binding z-score [1]: 3.81 | PBM binding z-score [2]: 3.1 | PBM binding z-score [3]: 0.159 | PBM binding z-score [4]: 2.08 | PBM binding z-score [5]: 0.187 | PBM binding z-score [6]: 3.65 | PBM binding z-score [7]: 2.88 | PBM binding z-score [8]: 2.91 | PBM binding z-score [9]: 0.226 | PBM binding z-score [10]: 1.68

CCTCGGAGGACAACATGAGGTCAGAGCTGCCAGA
PBM binding z-score [1]: 1.56 | PBM binding z-score [2]: 3.37 | PBM binding z-score [3]: 3.95 | PBM binding z-score [4]: 2.18 | PBM binding z-score [5]: -0.278 | PBM binding z-score [6]: 2.38 | PBM binding z-score [7]: 0.717 | PBM binding z-score [8]: 0.534 | PBM binding z-score [9]: -0.623 | PBM binding z-score [10]: 0.0899

ACTAGCAGGCCAAGGGTCACCCAAGATTAGTCCG
PBM binding z-score [1]: 3.24 | PBM binding z-score [2]: 2.98 | PBM binding z-score [3]: 0.036 | PBM binding z-score [4]: 2.76 | PBM binding z-score [5]: -0.624 | PBM binding z-score [6]: 5.01 | PBM binding z-score [7]: 8.49 | PBM binding z-score [8]: 7.88 | PBM binding z-score [9]: 6.88 | PBM binding z-score [10]: 9.09

AGTACGAGGGCAATGAGTTGATAGCACGGGTGGC
PBM binding z-score [1]: 0.396 | PBM binding z-score [2]: 0.352 | PBM binding z-score [3]: -0.477 | PBM binding z-score [4]: 0.0796 | PBM binding z-score [5]: -0.401 | PBM binding z-score [6]: 0.795 | PBM binding z-score [7]: 1.08 | PBM binding z-score [8]: 0.242 | PBM binding z-score [9]: -0.0294 | PBM binding z-score [10]: 0.117

CCTACTCGGCCATTCAGAGGTCATTGATCATATG
PBM binding z-score [1]: 3.34 | PBM binding z-score [2]: 4.79 | PBM binding z-score [3]: 7.45 | PBM binding z-score [4]: 4.25 | PBM binding z-score [5]: 1.6 | PBM binding z-score [6]: 3.7 | PBM binding z-score [7]: 1.05 | PBM binding z-score [8]: 1.96 | PBM binding z-score [9]: 0.587 | PBM binding z-score [10]: 1.31

TCATATAGGTAAATGCTAGGTGAAAGGCCGATCT
PBM binding z-score [1]: 0.626 | PBM binding z-score [2]: 1.07 | PBM binding z-score [3]: 0.239 | PBM binding z-score [4]: 0.994 | PBM binding z-score [5]: 0.0512 | PBM binding z-score [6]: 1.93 | PBM binding z-score [7]: 1.81 | PBM binding z-score [8]: 3.17 | PBM binding z-score [9]: 3.62 | PBM binding z-score [10]: 3.95

TCGAGTAGGTTAGTCGGGGCATTCATCCAACATA
PBM binding z-score [1]: 0.0168 | PBM binding z-score [2]: -0.035 | PBM binding z-score [3]: 0.0686 | PBM binding z-score [4]: 0.86 | PBM binding z-score [5]: -0.262 | PBM binding z-score [6]: 0.795 | PBM binding z-score [7]: 0.0659 | PBM binding z-score [8]: 0.755 | PBM binding z-score [9]: 1.55 | PBM binding z-score [10]: 0.83

— the supplement of paper PMC6555819
